Assay results taken from PubChem BioAssay (NCATS).
Inconclusive results are not listed. Entries that show only a call come without a potency. A number with no mark means an inactive call. Calls of active or inactive are those of the source. Calls come from the whole dose curve; as a rule, active = well fitted curve in the direction sought with a large enough effect; inconclusive = small, poorly fitted or top-dose-only effect, or another doubt; inactive = no such curve, though single readings can be large; an effect the other way counts as inactive or inconclusive.

Assays:
HEK293 = assay: Cytotoxic Profiling of Annotated Libraries Using Quantitative High-Throughput Screening (AID 1296008); conditions: Five cell lines viability, CellTiter-Glo ATP luminescence, 48-72 h; max response: hits give low values; note: nearly all actives have a fitted effect of over 60% in size; note: potency is the fitted concentration of half-maximal effect
How it was run: (§1)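 Compounds were pin-transferred onto cells and incubated 48 or 72 hr at 37 degree Celsius, 95% humidity. CellTiter-Glo was added, plates sat 10 min at room temperature, then ATP-coupled luminescence was imaged as the viability read-out.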

HaCat = assay: as above; conditions: Five cell lines viability, CellTiter-Glo ATP luminescence, 48-72 h; max response: hits give low values
How it was run: as §1

KB-3-1 = assay: as above; conditions: Five cell lines viability, CellTiter-Glo ATP luminescence, 48-72 h; max response: hits give low values
How it was run: as §1

NIH3T3 = assay: as above; conditions: Five cell lines viability, CellTiter-Glo ATP luminescence, 48-72 h; max response: hits give low values
How it was run: as §1

C33A = assay: Primary qHTS to identify gynecologic anti-cancer compounds using libraries of approved drugs and bioactive compounds (AID 1345084); conditions: Gynecologic cancer cell panel viability, ATPlite luminescence, 48 h; series mostly up to 57.5 µM; note: nearly all actives have a fitted effect of over 55% in size
How it was run: (§2)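 Cytotoxicity screen measuring ATP content by luciferase luminescence. Each compound is applied at five concentrations for 48 h at 37 C with 5% CO2.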

CAOV3 = assay: as above; conditions: Gynecologic cancer cell panel viability, ATPlite luminescence, 48 h; series mostly up to 57.5 µM
How it was run: as §2

CASKI = assay: as above; conditions: Gynecologic cancer cell panel viability, ATPlite luminescence, 48 h; series mostly up to 57.5 µM
How it was run: as §2

Es-2 = assay: as above; conditions: Gynecologic cancer cell panel viability, ATPlite luminescence, 48 h; series mostly up to 57.5 µM
How it was run: as §2

HeLa = assay: as above; conditions: Gynecologic cancer cell panel viability, ATPlite luminescence, 48 h; series mostly up to 57.5 µM
How it was run: as §2

Hek293T = assay: as above; conditions: Gynecologic cancer cell panel viability, ATPlite luminescence, 48 h, control line for the selectivity index; series mostly up to 57.5 µM
How it was run: as §2

JEG-3 = assay: as above; conditions: Gynecologic cancer cell panel viability, ATPlite luminescence, 48 h; series mostly up to 57.5 µM
How it was run: as §2

Compound | Potency (HEK293) | max response (HaCat) | max response (KB-3-1) | max response (NIH3T3) | Potency (C33A) | Potency (CAOV3) | Potency (CASKI) | Potency (Es-2) | Potency (HeLa) | Potency (Hek293T) | Potency (JEG-3) | max response (HEK293) | outcome (KB-3-1) | activity change, negative = cytotoxicity (C33A) | activity change, negative = cytotoxicity (CAOV3) | activity change, negative = cytotoxicity (CASKI) | activity change, negative = cytotoxicity (Es-2) | activity change, negative = cytotoxicity (HeLa) | activity change, negative = cytotoxicity (Hek293T) | activity change, negative = cytotoxicity (JEG-3)
Cc1ccc(F)cc1C(=O)Nc1ccc(C(=O)N2Cc3cccn3Cc3ccccc32)c(Cl)c1 | 9.2 µM (active) | -26.5% | -16% | -21.1% | inactive | inactive | inactive | inactive | inactive | inactive | inactive |  |  |  |  |  |  |  |  | 
C=C1C[C@]23C[C@H]1CC[C@H]2C1=C[C@H]2OC(=O)[C@@](C)([C@H]1[C@@H]3C(=O)O)[C@H]2O |  | 1.41% |  | 3.03% | inactive | inactive | inactive | inactive | inactive | inactive | inactive | 4.48% | inactive |  |  |  |  |  |  | 
O=C(NCc1ccc(F)cc1)C(=O)c1c[nH]c2ccccc12 |  | -19.7% | -9.55% | -16.4% | inactive | inactive | inactive | inactive | inactive | inactive | inactive | -9.93% |  |  |  |  |  |  |  | 
C=C1C(O)C[C@@H]2C(C(=O)O)=CO[C@@H](O[C@@H]3O[C@H](CO)[C@@H](O)[C@H](O)[C@H]3OC(=O)c3ccc(O)cc3)[C@H]12 (some centres not stated) |  | 0.151% |  | 4.25% | inactive | inactive | inactive | inactive | inactive | inactive | inactive | -0.967% | inactive |  |  |  |  |  |  | 
C=C1C(=O)OC2CC3(C)C(CC12)C(C)=CC(O)C3OC(C)=O (configuration not stated) |  | 3.89% |  | -1.8% | inactive | inactive | inactive | inactive | inactive | inactive | inactive | -3.84% | inactive |  |  |  |  |  |  | 
C[C@@H]1C(=O)O[C@H](C)[C@H]1CC(=O)[C@](C)(O)[C@H]1CC[C@@]2(O)C3=CC(=O)[C@@H]4C[C@@H](O)[C@@H](O)C[C@]4(C)C3CC[C@]12C (some centres not stated) |  | -15.8% | -2.99% | 1.5% | inactive | inactive | inactive | inactive | inactive | inactive | inactive | -19.4% |  |  |  |  |  |  |  | 
COC(=O)CC(O)C1OC(c2ccccc2)C(O)C1O (configuration not stated) |  | -28.3% | 2.62% | -5.26% | inactive | inactive | inactive | inactive | inactive | inactive | inactive | 2.88% |  |  |  |  |  |  |  | 
CC(/C=C/C1=CC2=CC(=O)C(C)(O)C(O)C2=CO1)=C\C(C)CCO (configuration not stated) |  | -24.3% | 4.06% | 0.418% | inactive | inactive | inactive | inactive | inactive | inactive | inactive | -3.02% |  |  |  |  |  |  |  | 
C[C@@H]1O[C@@H](O[C@H]2[C@H](OC(=O)[C@]34CCC(C)(C)C[C@H]3C3=CCC5[C@@]6(C)C[C@H](O)[C@H](O[C@@H]7O[C@H](CO)[C@@H](O[C@H]8OC[C@](O)(CO)[C@H]8O)[C@H](O)[C@H]7O)[C@@](C)(CO)C6[C@H](O)C[C@@]5(C)[C@]3(C)C[C@H]4O)OC[C@H](O)[C@@H]2O)[C@H](O)[C@H](O)[C@H]1O[C@@H]1OC[C@@H](O)[C@H](O[C@@H]2OC[C@](O)(CO)[C@H]2O)[C@H]1O (some centres not stated) |  | -7.37% | 8.08% | -0.781% |  |  |  |  |  |  |  | 0.437% |  | -2.68% [at 6.55 µM] | -10.4% [at 6.55 µM] | -0.0524% [at 6.55 µM] | 0.233% [at 6.55 µM] | -3.15% [at 6.55 µM] | 2.67% [at 6.55 µM] | 23.3% [at 6.55 µM]
CC1(C)CC2C(O)c3cocc3CC(C)(O)C2C1 (configuration not stated) |  | -7.3% | 5.78% | 2.81% | inactive | inactive | inactive | inactive | inactive | inactive | inactive | 3.14% |  |  |  |  |  |  |  | 
C[C@@]12C[C@]3(O)O[C@H](O1)[C@]1(COC(=O)c4ccccc4)[C@H]3C[C@@]12O[C@@H]1O[C@H](CO)[C@@H](O)[C@H](O)[C@H]1O |  | -7.15% | 8.38% | 3.01% | inactive | inactive | inactive | inactive | inactive | inactive | inactive | 0.308% |  |  |  |  |  |  |  | 
O=C1NC(Cc2ccccc2)C(=O)N2CCCC12 (configuration not stated) |  | 2.36% | 9.71% | -0.863% | inactive | inactive | inactive | inactive | inactive | inactive | inactive | -1.73% |  |  |  |  |  |  |  | 
